Reference: PubChem BioAssay (EPA / NIEHS)
The source made the active and inactive calls. How the source made its calls: active means hit-call score of the fitted dose curve at least 0.9, where 1 is the maximum; inactive means score below 0.9.

Experiments:
[1] = target: Bile acid receptor (Homo sapiens) (UniProt Q96RI1); assay: ATG_IR1_CIS: Attagene CIS-FACTORIAL HepG2 Assay for human Nuclear Receptor Subfamily 1 Group H Member 4 (NR1H4), IR1 submotif (AID 2282946); details: IR1 reporter transcription, actives raise or lower the signal
Bile acid receptor (Homo sapiens), sequence (Q96RI1 whole entry, looked up, the tested form may be a part): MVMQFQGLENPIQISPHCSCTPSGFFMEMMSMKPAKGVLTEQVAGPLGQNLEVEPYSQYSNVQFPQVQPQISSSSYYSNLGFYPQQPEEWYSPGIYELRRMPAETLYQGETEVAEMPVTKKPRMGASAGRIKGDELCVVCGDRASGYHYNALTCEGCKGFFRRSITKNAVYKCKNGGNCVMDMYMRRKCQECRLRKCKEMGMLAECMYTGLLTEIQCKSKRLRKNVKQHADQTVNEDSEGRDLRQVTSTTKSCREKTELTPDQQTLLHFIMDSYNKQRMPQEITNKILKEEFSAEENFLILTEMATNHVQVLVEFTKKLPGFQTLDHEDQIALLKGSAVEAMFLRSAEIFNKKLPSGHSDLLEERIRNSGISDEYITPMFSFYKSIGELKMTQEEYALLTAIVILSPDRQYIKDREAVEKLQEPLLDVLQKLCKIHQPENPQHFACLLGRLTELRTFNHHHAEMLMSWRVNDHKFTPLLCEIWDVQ
In short: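 Cells (human HepG2) carry transiently transfected cis-promoter reporter transcription units. Compounds are incubated 24 h, total RNA is reverse-transcribed and amplified, and labelled fragments are resolved by capillary electrophoresis. Curves use DMSO as baseline.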

[2] = ATG_GRE_CIS: Attagene CIS-FACTORIAL HepG2 Assay for human Glucocorticoid Response Elements (GRE) (AID 2282947); details: HepG2 GRE cis-reporter, Attagene multiplex mRNA; actives raise or lower the signal
In short: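 Assay uses human hepatoma HepG2 cells transfected with cis-promoter reporter units, exposed 24 h. mRNA from reporters detected by RT-PCR plus capillary electrophoresis; DMSO serves as negative control and baseline.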

[3] = ATG_ISRE_CIS: Attagene CIS-FACTORIAL HepG2 Assay for human Interferon Regulatory Factor 1 (IRF1) binding to an Interferon-Stimulated Response Element (ISRE) (AID 2282948); details: HepG2 ISRE cis-reporter (Attagene), mRNA transcription readout; actives raise or lower the signal
In short: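 Transfected HepG2 (multiple reporter transcription units, cis elements) dosed 24 h. RNA → oligo(dT) RT → PCR → 6-FAM primer extension → HpaI → CE. DMSO = negative control/baseline.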

[4] = ATG_M_06_CIS: Attagene CIS-FACTORIAL HepG2 Assay for M06 Transcription Factor (Internal Marker) (AID 2282950); details: HepG2 Attagene CIS-FACTORIAL M06 internal marker reporter; actives raise or lower the signal
In short: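 Internal background marker within multiplexed cis-reporter HepG2 system. Cells transiently transfected, dosed 24 h; reporter mRNA measured by RT-PCR, HpaI digestion and capillary electrophoresis. Bidirectional fit relative to DMSO.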

[5] = target: Hypoxia-inducible factor 1-alpha (Homo sapiens) (UniProt Q16665); assay: ATG_HIF1a_CIS: Attagene CIS-FACTORIAL HepG2 Assay for human Hypoxia Inducible Factor 1 (HIF1A) (AID 2282951); details: HepG2 Attagene cis-factorial HIF1a reporter transcription; actives raise or lower the signal
Hypoxia-inducible factor 1-alpha (Homo sapiens), sequence (Q16665 whole entry, looked up): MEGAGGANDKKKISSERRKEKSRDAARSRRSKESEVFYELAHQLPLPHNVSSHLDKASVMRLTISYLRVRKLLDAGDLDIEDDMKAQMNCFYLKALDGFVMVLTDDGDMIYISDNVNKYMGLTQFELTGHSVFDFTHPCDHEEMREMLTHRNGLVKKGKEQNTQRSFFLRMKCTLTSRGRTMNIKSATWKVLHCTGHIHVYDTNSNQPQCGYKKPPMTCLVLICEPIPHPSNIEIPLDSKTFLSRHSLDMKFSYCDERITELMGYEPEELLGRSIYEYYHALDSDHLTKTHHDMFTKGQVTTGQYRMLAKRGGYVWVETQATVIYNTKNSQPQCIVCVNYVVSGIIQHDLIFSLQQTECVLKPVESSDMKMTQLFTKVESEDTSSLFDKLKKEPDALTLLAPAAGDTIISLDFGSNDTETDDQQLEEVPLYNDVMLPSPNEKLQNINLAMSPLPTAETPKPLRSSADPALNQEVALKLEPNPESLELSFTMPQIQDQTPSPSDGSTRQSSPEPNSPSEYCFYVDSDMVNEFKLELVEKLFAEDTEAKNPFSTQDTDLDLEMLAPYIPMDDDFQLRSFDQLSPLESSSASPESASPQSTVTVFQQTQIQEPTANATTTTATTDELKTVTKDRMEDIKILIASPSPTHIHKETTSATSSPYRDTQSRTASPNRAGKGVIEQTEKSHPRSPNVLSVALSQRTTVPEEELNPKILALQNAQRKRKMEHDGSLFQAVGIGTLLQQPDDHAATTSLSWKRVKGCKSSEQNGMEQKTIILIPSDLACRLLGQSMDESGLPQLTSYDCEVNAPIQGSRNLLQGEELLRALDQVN
In short: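 Measures endogenous transcription-factor activity through cis-regulated reporter mRNA in HepG2. Cells dosed 24 h; transcripts quantified by RT-PCR with 6-FAM-labelled products separated by capillary electrophoresis; DMSO serves as negative control.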

[6] = target: Hepatocyte nuclear factor 6 (Homo sapiens) (UniProt Q9UBC0); assay: ATG_HNF6_CIS: Attagene CIS-FACTORIAL HepG2 Assay for human Hepatocyte Nuclear Factor 6 (HNF6) (AID 2282952); details: HepG2 Attagene cis-factorial HNF6 reporter transcription; actives raise or lower the signal
Hepatocyte nuclear factor 6 (Homo sapiens), sequence (Q9UBC0 whole entry, looked up): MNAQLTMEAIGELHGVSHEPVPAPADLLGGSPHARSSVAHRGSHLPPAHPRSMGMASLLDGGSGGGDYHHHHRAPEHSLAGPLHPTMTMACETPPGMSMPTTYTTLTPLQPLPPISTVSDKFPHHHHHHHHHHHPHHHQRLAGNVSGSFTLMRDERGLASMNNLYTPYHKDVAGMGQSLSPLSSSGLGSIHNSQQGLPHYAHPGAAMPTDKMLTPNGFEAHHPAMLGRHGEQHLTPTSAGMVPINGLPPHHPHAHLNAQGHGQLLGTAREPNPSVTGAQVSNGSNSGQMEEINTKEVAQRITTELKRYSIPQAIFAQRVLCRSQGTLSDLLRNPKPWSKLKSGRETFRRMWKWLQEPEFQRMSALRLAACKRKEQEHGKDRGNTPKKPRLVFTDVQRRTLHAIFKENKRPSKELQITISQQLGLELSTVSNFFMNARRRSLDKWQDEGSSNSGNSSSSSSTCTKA
In short: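 HepG2, transient MRTU transfection (cis promoters); 24 h chemical exposure; total RNA → oligo(dT) RT → PCR → 6-FAM labelling → HpaI cut → CE; bidirectional fit vs DMSO.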

[7] = target: Heat shock factor protein 1 (Homo sapiens) (UniProt Q00613); assay: ATG_HSE_CIS: Attagene CIS-FACTORIAL HepG2 Assay for human Heat Shock Transcription Factor 1 (HSE) (AID 2282953); details: HepG2 HSE cis-reporter, Attagene RNA transcription; actives raise or lower the signal
Heat shock factor protein 1 (Homo sapiens), sequence (Q00613 whole entry, looked up): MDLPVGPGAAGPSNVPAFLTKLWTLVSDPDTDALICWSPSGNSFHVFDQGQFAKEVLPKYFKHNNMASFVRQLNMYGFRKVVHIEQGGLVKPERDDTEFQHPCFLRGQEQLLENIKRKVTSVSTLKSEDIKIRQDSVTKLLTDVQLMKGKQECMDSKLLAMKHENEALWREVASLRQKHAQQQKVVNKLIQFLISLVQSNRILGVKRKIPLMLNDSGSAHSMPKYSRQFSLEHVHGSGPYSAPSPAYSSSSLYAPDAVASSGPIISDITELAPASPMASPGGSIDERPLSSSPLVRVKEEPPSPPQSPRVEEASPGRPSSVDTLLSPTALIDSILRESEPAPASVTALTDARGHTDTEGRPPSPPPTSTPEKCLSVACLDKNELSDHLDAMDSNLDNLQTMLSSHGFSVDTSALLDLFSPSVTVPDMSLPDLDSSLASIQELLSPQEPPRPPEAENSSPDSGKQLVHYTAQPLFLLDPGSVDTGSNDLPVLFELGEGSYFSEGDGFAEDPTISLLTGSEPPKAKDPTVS
In short: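 HepG2 cells transfected with cis-promoter reporter units sensing endogenous transcription factor activity; reporter mRNA quantified 24 h post-dose by RT-PCR and capillary electrophoresis of 6-FAM-labelled products. Bidirectional fitting against DMSO.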

[8] = ATG_MRE_CIS: Attagene CIS-FACTORIAL HepG2 Assay for human Metal Responsive Element (MRE) (AID 2282954); details: HepG2 MRE cis-reporter transcription, Attagene multiplex; actives raise or lower the signal
In short: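 After a 24 h chemical exposure, transiently transfected HepG2 cells yield RNA whose reporter sequences are amplified, FAM-labelled and sized by capillary electrophoresis. Curves are fitted bidirectionally relative to DMSO.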

[9] = ATG_PBREM_CIS: Attagene CIS-FACTORIAL HepG2 Assay for human Phenobarbital-responsive Enhancer Module (PBREM) (AID 2282955); details: HepG2 PBREM cis-reporter, Attagene multiplexed transcription; actives raise or lower the signal
In short: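 Fluorescence of labelled reporter cDNA fragments, resolved by capillary electrophoresis, gives mRNA induction in transfected HepG2 cells treated for 24 h; DMSO serves as negative control and baseline.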

[10] = target: Paired box protein Pax-6 (Homo sapiens) (UniProt P26367); assay: ATG_Pax6_CIS: Attagene CIS-FACTORIAL HepG2 Assay for human Paired Box 6 (PAX6) (AID 2282956); details: HepG2 CIS-FACTORIAL PAX6 reporter transcription, RNA readout; actives raise or lower the signal
Paired box protein Pax-6 (Homo sapiens), sequence (P26367 whole entry, looked up): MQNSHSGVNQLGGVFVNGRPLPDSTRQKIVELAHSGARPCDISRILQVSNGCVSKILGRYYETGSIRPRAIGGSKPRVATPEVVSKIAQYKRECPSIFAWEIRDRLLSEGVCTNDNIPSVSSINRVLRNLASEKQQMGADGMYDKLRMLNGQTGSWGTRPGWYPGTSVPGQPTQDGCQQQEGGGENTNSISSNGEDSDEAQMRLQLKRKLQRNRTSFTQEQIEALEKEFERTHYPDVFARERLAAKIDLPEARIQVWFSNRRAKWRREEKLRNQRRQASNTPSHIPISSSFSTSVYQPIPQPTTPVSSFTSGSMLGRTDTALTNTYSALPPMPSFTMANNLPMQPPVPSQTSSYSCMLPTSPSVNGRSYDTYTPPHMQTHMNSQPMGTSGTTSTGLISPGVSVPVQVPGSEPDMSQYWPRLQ
In short: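 Transient MRTU transfection of HepG2 → compound exposure 24 h → TriZol RNA, oligo(dT) RT → PCR, 6-FAM primer extension, HpaI cut → capillary electrophoresis; activity fitted both directions against DMSO.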

[11] = ATG_PPRE_CIS: Attagene CIS-FACTORIAL HepG2 Assay for human Peroxisome Proliferator-activated Response Element (PPRE) (AID 2282958); details: HepG2 PPRE cis-element reporter, Attagene transcription factor profiling; actives raise or lower the signal
In short: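 Cells are first transfected transiently with the multiplexed reporter library, then dosed for 24 h. Total RNA is reverse-transcribed, amplified, fluorescently end-labeled and HpaI-cut before capillary electrophoresis; activity is fitted bidirectionally against DMSO controls.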

[12] = ATG_Sox_CIS: Attagene CIS-FACTORIAL HepG2 Assay for human SRY-box transcription factor (SOX) (AID 2282960); details: HepG2 Attagene cis-factorial SOX reporter, mRNA; actives raise or lower the signal
In short: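 Transient MRTU transfection of HepG2; 24 h compound incubation; TriZol RNA, oligo(dT) RT, PCR, 6-FAM primer extension, HpaI cut, CE. Bidirectional fit, DMSO = baseline.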

[13] = target: Transcription factor Sp1 (Homo sapiens) (UniProt P08047); assay: ATG_Sp1_CIS: Attagene CIS-FACTORIAL HepG2 Assay for human Specificity Protein 1 (Sp1) (AID 2282961); details: HepG2 Sp1 cis-reporter transcription, actives raise or lower the signal
Transcription factor Sp1 (Homo sapiens), sequence (P08047 whole entry, looked up): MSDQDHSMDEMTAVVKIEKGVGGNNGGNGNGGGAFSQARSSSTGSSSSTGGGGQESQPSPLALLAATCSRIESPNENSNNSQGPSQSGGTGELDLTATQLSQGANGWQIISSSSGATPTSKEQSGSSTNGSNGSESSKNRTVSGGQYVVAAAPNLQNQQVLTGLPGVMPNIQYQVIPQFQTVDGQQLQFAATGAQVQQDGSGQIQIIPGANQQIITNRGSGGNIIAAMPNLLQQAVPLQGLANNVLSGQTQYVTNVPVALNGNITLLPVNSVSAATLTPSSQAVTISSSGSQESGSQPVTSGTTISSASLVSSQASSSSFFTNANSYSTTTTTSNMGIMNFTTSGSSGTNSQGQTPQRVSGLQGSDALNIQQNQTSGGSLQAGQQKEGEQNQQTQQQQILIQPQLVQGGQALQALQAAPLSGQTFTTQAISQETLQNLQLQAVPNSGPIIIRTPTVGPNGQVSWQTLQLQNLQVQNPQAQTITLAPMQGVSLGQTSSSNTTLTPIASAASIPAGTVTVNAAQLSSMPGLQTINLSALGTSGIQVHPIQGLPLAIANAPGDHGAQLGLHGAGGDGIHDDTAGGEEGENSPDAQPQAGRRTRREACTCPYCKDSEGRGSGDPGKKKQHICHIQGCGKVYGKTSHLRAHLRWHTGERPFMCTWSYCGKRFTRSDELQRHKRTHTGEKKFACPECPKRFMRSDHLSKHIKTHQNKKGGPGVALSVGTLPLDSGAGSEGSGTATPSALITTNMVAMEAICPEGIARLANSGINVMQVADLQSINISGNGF
In short: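 Endogenous Sp1 activity was gauged in human liver HepG2 cells bearing transfected reporter units under a cis-regulating promoter. After 24 h dosing, reporter mRNA was quantified by RT-PCR with capillary electrophoresis, and activity fitted bidirectionally versus DMSO.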

[14] = ATG_SREBP_CIS: Attagene CIS-FACTORIAL HepG2 Assay for human Sterol Regulatory Element Binding (SREBP) (AID 2282962); details: HepG2 Attagene cis-factorial SREBP reporter, mRNA; actives raise or lower the signal
In short: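 Transfected HepG2 (cis-regulated reporter library, endogenous TFs) → compound 24 h → total RNA → oligo(dT) RT → reporter-specific PCR → FAM primer extension, HpaI cut → CE fluorescence. Fit bidirectional vs DMSO.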

[15] = ATG_TA_CIS: Attagene CIS-FACTORIAL HepG2 Assay for human TA Basal Promoter (AID 2282964); details: HepG2 Attagene CIS-factorial TA basal promoter reporter; actives raise or lower the signal
In short: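 HepG2 cells transiently transfected with multiple reporter units under cis promoter elements, reporting endogenous transcription factor activity; this endpoint tracks the TA basal promoter as background control. Reporter mRNA after 24 h dosing measured by RT-PCR/capillary electrophoresis; bidirectional fits versus DMSO.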

[16] = ATG_TCF_b_cat_CIS: Attagene CIS-FACTORIAL HepG2 Assay for human T-Cell-Factor with beta-catenin (TCF/b-cat) (AID 2282965); details: HepG2 TCF/beta-catenin cis-reporter transcription, actives raise or lower the signal
In short: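 Endogenous transcription factor activity is captured through cis-promoter reporter constructs transiently introduced into human HepG2 liver cells. Induced reporter mRNA is measured after 24 h and fitted bidirectionally relative to DMSO.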

[17] = ATG_PXRE_CIS: Attagene CIS-FACTORIAL HepG2 Assay for human Pregnane X Receptor Element (PXRE) (AID 2282957); details: HepG2 Attagene CIS-FACTORIAL PXRE reporter, mRNA; actives raise or lower the signal
In short: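 Transfect HepG2 with MRTUs (cis promoter elements); dose chemical, incubate 24 h; isolate RNA, RT with oligo(dT), PCR, 6-FAM label, HpaI cut, CE. Gain/loss fit vs DMSO.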

[18] = ATG_RORE_CIS: Attagene CIS-FACTORIAL HepG2 Assay for human RAR-related Orphan Receptor Element (RORE) (AID 2282959); details: HepG2 Attagene cis-factorial RORE reporter, mRNA; actives raise or lower the signal
In short: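 Cells were HepG2 carrying transfected cis-regulated reporter constructs, dosed for 24 hours. Total RNA was reverse-transcribed and reporter cDNA amplified, fluorescently labeled and sized by capillary electrophoresis. Activity was fitted bidirectionally relative to DMSO.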

[19] = target: Signal transducer and activator of transcription 3 (Homo sapiens) (UniProt P40763); assay: ATG_STAT3_CIS: Attagene CIS-FACTORIAL HepG2 Assay for human Signal Transducer and Activator of Transcription 3 (STAT3) (AID 2282963); details: HepG2, Attagene cis-factorial STAT3 reporter transcription; actives raise or lower the signal
Signal transducer and activator of transcription 3 (Homo sapiens), sequence (P40763 whole entry, looked up): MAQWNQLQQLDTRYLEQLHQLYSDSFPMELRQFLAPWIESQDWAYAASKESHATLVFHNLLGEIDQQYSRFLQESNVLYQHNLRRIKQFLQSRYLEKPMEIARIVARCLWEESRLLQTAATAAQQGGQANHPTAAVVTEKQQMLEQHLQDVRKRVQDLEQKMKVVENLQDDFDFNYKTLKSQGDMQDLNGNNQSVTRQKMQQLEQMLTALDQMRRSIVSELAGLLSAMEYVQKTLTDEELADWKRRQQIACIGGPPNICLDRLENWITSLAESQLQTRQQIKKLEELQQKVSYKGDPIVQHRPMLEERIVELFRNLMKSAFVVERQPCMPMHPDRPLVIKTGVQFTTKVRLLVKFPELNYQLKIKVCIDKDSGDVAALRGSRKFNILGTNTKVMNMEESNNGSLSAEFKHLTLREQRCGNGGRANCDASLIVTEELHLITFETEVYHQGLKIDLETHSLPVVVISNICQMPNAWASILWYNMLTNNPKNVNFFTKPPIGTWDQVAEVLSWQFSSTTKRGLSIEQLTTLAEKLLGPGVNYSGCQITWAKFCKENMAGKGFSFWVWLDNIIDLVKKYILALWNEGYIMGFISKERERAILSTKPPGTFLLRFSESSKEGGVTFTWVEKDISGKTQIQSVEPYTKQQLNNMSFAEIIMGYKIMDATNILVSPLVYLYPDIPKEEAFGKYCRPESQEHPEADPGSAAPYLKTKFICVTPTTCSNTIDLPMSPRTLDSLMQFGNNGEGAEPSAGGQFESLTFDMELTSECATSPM
In short: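 After a 24 h compound incubation, total RNA from MRTU-transfected HepG2 cells was converted to cDNA and reporter sequences PCR-amplified, labelled and profiled by capillary electrophoresis. Gain and loss of signal were referenced to DMSO.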

[20] = ATG_M_32_CIS: Attagene CIS-FACTORIAL HepG2 Assay for M32 Transcription Factor (Internal Marker) (AID 2282949); details: HepG2 Attagene cis-factorial M32 reporter, mRNA; actives raise or lower the signal;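 further: background control marker of the multiplexed CIS panel rather than a real target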
In short: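 Following 24 h chemical exposure of HepG2 cells transiently expressing cis-promoter reporter constructs, reporter transcript levels were determined by RT-PCR with fluorescent labelling and capillary electrophoresis, then fitted bidirectionally against DMSO.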

Measured: AC50

Nc1cc([N+](=O)[O-])ccc1Cl
not listed: [17] | [18] | [19] | [20]
inactive: all other assays above

CC(=O)OCc1ccc2c(c1)OCO2
active: [17] 26.9 µM
not listed: [9] | [11] | [20]
inactive: all other assays above

CCCCC/C=C/C=C/C=O
active: [1] 144 µM | [5] 100 µM | [10] 100 µM | [17] 26.6 µM
not listed: [7]
inactive: all other assays above

Cc1c(N(C)C)c(=O)n(-c2ccccc2)n1C
active: [17] 153 µM
not listed: [5] | [11] | [14] | [20]
inactive: all other assays above

O=Cc1ccc(F)cc1
not listed: [6] | [7] | [9]
inactive: all other assays above

BrC1CCC(Br)C(Br)CCC(Br)C(Br)CCC1Br (centres undefined)
active: [3] 87 µM | [6] 87 µM | [8] 49.2 µM | [10] 20.5 µM | [17] 0.95 µM | [13] 87 µM | [14] 53.7 µM
not listed: [7] | [18] | [19]
inactive: all other assays above

CC(C)(C#N)c1cc(Cn2cncn2)cc(C(C)(C)C#N)c1
not listed: [11] | [12] | [17] | [20]
inactive: all other assays above

C=CC(C)(O)CCC=C(C)CCC=C(C)C (centres undefined)
inactive: [1] | [18] | [16]
active: [2] 100 µM | [3] 170 µM | [4] 166 µM | [5] 170 µM | [6] 158 µM | [7] 163 µM | [8] 136 µM | [10] 134 µM | [17] 9.06 µM | [13] 161 µM | [14] 114 µM | [19] 100 µM | [15] 146 µM

Clc1ccc(Cl)c(Cl)c1Cl
not listed: [6]
inactive: all other assays above

N#Cc1nc(Cl)c(Cl)c(Cl)c1Cl
inactive: [2] | [4] | [9] | [11] | [18] | [13] | [19] | [15]
active: [1] 4.18 µM | [3] 2.79 µM | [5] 3.71 µM | [6] 5.48 µM | [7] 5.66 µM | [8] 2.63 µM | [10] 5.32 µM | [17] 5.5 µM | [12] 5.26 µM | [16] 3.82 µM

CC(=O)OCC=Cc1ccccc1
active: [17] 32.1 µM
not listed: [6] | [11]
inactive: all other assays above

COC(=O)C1=C(C)NC(C)=C(C(=O)OCCN(C)Cc2ccccc2)C1c1cccc([N+](=O)[O-])c1 (centres undefined)
active: [3] 26.2 µM | [7] 54.6 µM | [8] 19.8 µM | [9] 0.238 µM | [10] 20.5 µM
not listed: [5] | [6] | [17]
inactive: all other assays above

CC(=O)O[C@]1(C(C)=O)CC[C@H]2[C@@H]3C[C@H](C)C4=CC(=O)CC[C@]4(C)[C@H]3CC[C@@]21C
active: [3] 67.1 µM | [8] 49.9 µM | [17] 2.76 µM | [18] 11.2 µM | [15] 42.4 µM
not listed: [6] | [7]
inactive: all other assays above

CCCCCCCCCCCCCC(=O)O
active: [14] 54.9 µM
not listed: [7] | [11]
inactive: all other assays above

Cc1ncc([N+](=O)[O-])n1C
active: [17] 53.2 µM
not listed: [6] | [11] | [18] | [19]
inactive: all other assays above

CCc1c(C)cc(N)c(CC)c1N
active: [17] 64.5 µM
not listed: [7] | [11] | [18] | [20]
inactive: all other assays above
